Experimental data reported in PubChem BioAssay (NCATS).
Values joined by “and” are separate entries in the source; they are usually repeats but may differ in a detail not shown here. Equal entries are not always repeated. A number with no mark means an inactive call. Results filed as inconclusive are left out. Entries that show only a call come without a potency. Active and inactive are the calls of the source. Unless noted, the call rests on the fitted dose curve; in most records, active means well fitted curve in either direction with a large enough effect (not every such curve was filed as active); inconclusive means small, poorly fitted or top-dose-only effect, or another doubt; inactive means flat fitted curve, though single readings scatter.

What was measured:
[1] = AP1 Signaling Pathway (AID 357); settings: ME-180 AP-1-bla reporter, EGF-induced, beta-lactamase ratio, 5 h; at 7.69 µM (top of the series) unless noted;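 further: ME-180 reporter cells stimulated with EGF at its EC50 level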
Procedure, shortened: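 Modulation of EGF-driven AP-1 transcription was assessed with a beta-lactamase reporter in ME-180 cells. Compound and EC50 EGF were co-incubated 5 hours at 37 °C before 2.5-hour CCF4 loading at room temperature and dual-emission reading.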

[2] = biological target: Cytochrome P450 1A2 (Homo sapiens) (UniProt P05177); test: p450-cyp1a2 (AID 410; calls by dose curve; further: potency means the concentration at half of the fitted maximal effect); settings: recombinant CYP1A2, luciferin-ME demethylation, luminescence; series mostly up to 11.4 µM
Sequence of Cytochrome P450 1A2 (Homo sapiens) (P05177 whole entry, looked up): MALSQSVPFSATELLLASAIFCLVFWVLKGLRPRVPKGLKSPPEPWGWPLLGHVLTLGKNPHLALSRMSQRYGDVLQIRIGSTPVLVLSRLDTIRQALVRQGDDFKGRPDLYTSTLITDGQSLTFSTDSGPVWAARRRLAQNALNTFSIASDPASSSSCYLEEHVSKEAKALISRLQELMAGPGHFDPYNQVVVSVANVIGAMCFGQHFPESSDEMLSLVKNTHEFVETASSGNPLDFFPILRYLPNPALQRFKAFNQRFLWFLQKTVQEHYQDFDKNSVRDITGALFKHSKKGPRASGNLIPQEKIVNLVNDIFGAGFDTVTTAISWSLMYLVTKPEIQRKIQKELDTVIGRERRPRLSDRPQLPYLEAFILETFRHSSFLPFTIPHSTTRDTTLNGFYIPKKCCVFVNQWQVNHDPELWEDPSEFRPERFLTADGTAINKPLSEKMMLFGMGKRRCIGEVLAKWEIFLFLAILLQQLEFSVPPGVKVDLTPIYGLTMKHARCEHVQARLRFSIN
Procedure, shortened: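 O-Demethylation of luciferin 6' methyl ether by human CYP1A2 is monitored as luciferase luminescence. Substrate sits at Km (100uM); enzyme is 20nM. Values are scaled to 57 uM furafylline as maximal inhibition.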

[3] = NFAT Signaling Pathway (AID 444); settings: Jurkat NFAT-bla M1, carbachol, beta-lactamase ratio, 5 h; at 7.69 µM (top of the series) unless noted;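 further: carbachol stimulus at about its EC50 of 1 µM final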
Procedure, shortened: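 Jurkat cells with NFAT-driven β-lactamase reporter and co-expressed M1 receptor, stimulated with carbachol (final 1 uM, ~EC50), compound titration, 5 h at 37 °C. CCF4 loaded 1 h at RT; 460/530 nm ratio gave %activity and AC50.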

[4] = Stat Signaling Pathway (AID 446); settings: ME-180 (cervical carcinoma) SIE beta-lactamase reporter, IL-6 stimulated, 5 h; at 7.69 µM (top of the series) unless noted;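 further: ME-180 cervical cancer cells given 40 pM IL-6 alongside compound; SIE-controlled beta-lactamase reporter measured as 460/530 nm FRET emission ratio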
Procedure, shortened: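 Overnight-plated ME-180 cells bearing a STAT Inducible Element beta-lactamase reporter; 5 h co-exposure to compound and 40 pM IL-6; values normalized to 300 pM IL-6 and 125 nM JAK inhibitor controls.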

[5] = biological target: Glucocorticoid receptor (Homo sapiens) (UniProt P04150); test: GR-GFP Redistribution (AID 450;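 active means compounds whose dose series gives a full or clear partial fitted curve of increased nuclear translocation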; further: potency means the concentration at half of the fitted maximal effect); settings: U2OS GR-GFP nuclear translocation, laser cytometry, 2 h
Sequence of Glucocorticoid receptor (Homo sapiens) (P04150 whole entry, looked up, the tested form may be a part): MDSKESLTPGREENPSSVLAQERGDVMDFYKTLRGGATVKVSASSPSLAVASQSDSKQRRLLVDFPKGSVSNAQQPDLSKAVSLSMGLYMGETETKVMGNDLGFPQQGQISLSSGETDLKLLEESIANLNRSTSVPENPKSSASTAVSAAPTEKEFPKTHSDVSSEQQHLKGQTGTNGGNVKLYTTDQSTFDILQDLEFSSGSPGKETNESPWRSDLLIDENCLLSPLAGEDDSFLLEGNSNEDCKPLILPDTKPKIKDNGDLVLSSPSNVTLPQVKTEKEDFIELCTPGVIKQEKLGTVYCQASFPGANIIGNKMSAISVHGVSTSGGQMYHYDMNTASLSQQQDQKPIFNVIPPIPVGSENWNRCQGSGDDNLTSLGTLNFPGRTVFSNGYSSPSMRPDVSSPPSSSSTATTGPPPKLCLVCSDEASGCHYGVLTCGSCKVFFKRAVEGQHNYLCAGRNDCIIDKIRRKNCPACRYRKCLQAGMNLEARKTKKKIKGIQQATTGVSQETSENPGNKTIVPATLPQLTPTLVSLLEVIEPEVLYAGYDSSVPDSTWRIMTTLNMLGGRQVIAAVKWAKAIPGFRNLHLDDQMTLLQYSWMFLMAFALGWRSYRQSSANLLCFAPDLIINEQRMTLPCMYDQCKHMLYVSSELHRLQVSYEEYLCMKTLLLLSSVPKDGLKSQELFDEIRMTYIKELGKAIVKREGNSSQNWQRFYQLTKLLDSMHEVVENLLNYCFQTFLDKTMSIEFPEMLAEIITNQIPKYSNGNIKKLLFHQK

[6] = biological target: Glucocorticoid receptor (Homo sapiens) (UniProt P04150); test: GR-EFC Redistribution (AID 451; calls by dose curve; further: potency means the concentration at half of the fitted maximal effect); settings: CHO-K1 GR-EFC translocation, beta-gal luminescence, 2 h
Procedure, shortened: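 CHO-K1 cells expressing nuclear EA and GR-ED fragments of b-gal; compounds titrated up to 46 uM final, 2 h at 37 C. GR nuclear translocation read as complemented b-gal luminescence after 1 h RT detection.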

[7] = biological target: 3',5'-cyclic-AMP phosphodiesterase 4B (Homo sapiens) (UniProt Q07343); test: qHTS Assay for Inhibitors of PDE-IV (AID 607; active means well fitted activation curve with a large enough effect in the main read-out, with a control signal flat, not every such curve was filed as active); settings: HEK293 ACTOne CNG channel cells, membrane potential fluorescence; series mostly up to 22.9 µM
Sequence of 3',5'-cyclic-AMP phosphodiesterase 4B (Homo sapiens) (Q07343 whole entry, looked up): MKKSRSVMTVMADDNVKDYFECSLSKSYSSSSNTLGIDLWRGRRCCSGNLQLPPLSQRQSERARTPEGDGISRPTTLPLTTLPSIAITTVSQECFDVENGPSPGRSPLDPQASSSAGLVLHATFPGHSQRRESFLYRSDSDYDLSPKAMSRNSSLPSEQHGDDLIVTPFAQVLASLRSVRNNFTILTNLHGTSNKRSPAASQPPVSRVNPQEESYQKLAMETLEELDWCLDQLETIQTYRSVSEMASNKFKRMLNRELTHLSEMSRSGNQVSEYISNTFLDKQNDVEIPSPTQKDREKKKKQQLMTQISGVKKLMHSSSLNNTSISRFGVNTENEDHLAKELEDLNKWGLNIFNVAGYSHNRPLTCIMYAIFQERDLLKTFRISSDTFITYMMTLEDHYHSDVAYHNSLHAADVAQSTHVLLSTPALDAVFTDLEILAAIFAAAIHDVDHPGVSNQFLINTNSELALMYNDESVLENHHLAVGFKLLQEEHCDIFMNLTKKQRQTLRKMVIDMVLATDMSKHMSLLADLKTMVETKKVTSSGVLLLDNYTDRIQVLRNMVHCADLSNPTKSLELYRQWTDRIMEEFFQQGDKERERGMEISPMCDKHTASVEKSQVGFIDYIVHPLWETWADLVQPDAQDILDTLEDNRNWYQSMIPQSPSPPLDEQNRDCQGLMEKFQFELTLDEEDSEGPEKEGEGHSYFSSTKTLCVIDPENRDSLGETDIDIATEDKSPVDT
Procedure, shortened: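 Live HEK293 cells with a modified cyclic nucleotide-gated (CNG) channel report intracellular cAMP via membrane-potential dye fluorescence (ex 535/em 590 nm). Endogenous PDE-IV was targeted. Compounds were tested at up to 22.9 uM final; RO 20-1724 100 uM served as control.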

[8] = biological target: Guanine nucleotide-binding protein G(i) subunit alpha-1 (Homo sapiens) (UniProt P63096); test: qHTS Assay for Inhibitors of RGS12 GoLoco Motif Activity (Green Fluorophore) (AID 879; active means well fitted curve in the direction sought with a large enough effect; an effect the other way counts as inactive or inconclusive;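 further: negative values mean loss of peptide binding seen as reduced polarization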); settings: Galphai1/FITC-RGS12 GoLoco peptide, fluorescence polarization; series mostly up to 57.1 µM
Procedure, shortened: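 A drop in FITC polarization marked displacement of the FITC-tagged RGS12 GoLoco peptide (10 nM) from Gαi1 (50 nM). Compounds were incubated 10 min at room temperature in Tris pH 7.5 buffer containing 150 mM NaCl, 0.1 mM GDP and 0.05% NP40; unlabeled peptide titration served as control.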

[9] = biological target: Cytochrome P450 3A4 (Homo sapiens) (UniProt P08684); test: qHTS Assay for Activators of Cytochrome P450 3A4 (AID 885; active means well fitted curve in the direction sought with a large enough effect; an effect the other way counts as inactive or inconclusive; further: nearly all actives have a fitted effect of over 65% in size); settings: recombinant CYP3A4, Luciferin-PPXE luminescence, 60 min; series mostly up to 11.4 µM
Procedure, shortened: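 Using 20nM recombinant human CYP3A4 in potassium phosphate (200mM), substrate Luciferin-PPXE at 25uM, luminescent luciferin detection followed a 60-min RT NADPH reaction; data scaled to 57 uM ketoconazole.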

[10] = qHTS Assay for Identification of Small Molecule Agonists for Thrombopoietin (TPO) Signaling Pathway (AID 917; active means well fitted curve in the direction sought with a large enough effect; an effect the other way counts as inactive or inconclusive); settings: TPO signaling pathway reporter cells, agonist qHTS, stimulated with TPO at its EC50; series mostly up to 38.5 µM
Procedure, shortened: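 Ba/F3 (mouse) + hTPO receptor + GpIIb-promoter luciferase; IL-3 withdrawn overnight; compound + 26 pM TPO (EC50), 24 hrs, 37 C, 5% CO2; Steadylite luminescence, 10 min RT.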

[11] = biological target: Muscarinic acetylcholine receptor M1 (Rattus norvegicus) (UniProt P08482); test: qHTS Assay for Antagonists of Acetylcholine Muscarinic M1 Receptor: Kinetic Measurement of Intracellular Calcium Response (AID 943; active means well fitted curve in the direction sought with a large enough effect; an effect the other way counts as inactive or inconclusive;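 further: Fluo-4 calcium signal as peak divided by basal fluorescence over 4 min; nearly all actives have a fitted effect of over 75% in size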); settings: M1-expressing cells, kinetic intracellular calcium fluorescence; series mostly up to 35.3 µM
Sequence of Muscarinic acetylcholine receptor M1 (Rattus norvegicus) (P08482 whole entry, looked up): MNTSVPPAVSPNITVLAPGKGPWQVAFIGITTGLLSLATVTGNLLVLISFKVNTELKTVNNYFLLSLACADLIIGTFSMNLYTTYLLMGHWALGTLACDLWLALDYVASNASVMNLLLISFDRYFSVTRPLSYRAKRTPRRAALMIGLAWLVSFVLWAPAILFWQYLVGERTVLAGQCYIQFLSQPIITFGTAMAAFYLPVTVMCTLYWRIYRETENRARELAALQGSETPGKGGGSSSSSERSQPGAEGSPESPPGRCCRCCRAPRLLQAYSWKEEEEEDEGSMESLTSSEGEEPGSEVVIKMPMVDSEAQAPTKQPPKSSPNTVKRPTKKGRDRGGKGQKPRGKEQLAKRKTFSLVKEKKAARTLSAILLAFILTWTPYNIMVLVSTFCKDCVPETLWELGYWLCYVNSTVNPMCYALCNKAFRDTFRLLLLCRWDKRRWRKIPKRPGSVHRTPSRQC
Procedure, shortened: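 Antagonism is measured as inhibition of the carbachol-evoked calcium rise in CHO cells transfected with rat M1. Cells are dye-loaded, exposed to compound for 10 min, then stimulated with 100 nM carbachol (EC80).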

[12] = biological target: Muscarinic acetylcholine receptor M1 (Rattus norvegicus) (UniProt P08482); test: qHTS Assay for Antagonists of Acetylcholine Muscarinic M1 Receptor: Measurement of IP-One Response (AID 944; active means well fitted curve in the direction sought with a large enough effect; an effect the other way counts as inactive or inconclusive; further: nearly all actives have a fitted effect of over 75% in size); settings: CHO-M1 cells, IP-One HTRF, antagonist mode; series mostly up to 46.1 µM
Procedure, shortened: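 Antagonist mode with rat M1 receptor transfected into CHO cells. Compound is added first for 10 min, carbachol at its EC80 follows for 30 min, and lysis reagents then allow TR-FRET detection of accumulated IP1.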

[13] = biological target: Pyruvate kinase (Leishmania mexicana) (UniProt Q27686); test: qHTS Validation Assay for Inhibitors of Leishmania Mexicana Pyruvate Kinase (AID 945; active means well fitted curve in the direction sought with a large enough effect; an effect the other way counts as inactive or inconclusive); settings: purified L. mexicana pyruvate kinase, enzyme activity, E451W mutant enzyme; series mostly up to 57.5 µM
Sequence of Pyruvate kinase (Leishmania mexicana) (Q27686 2-499 E452W): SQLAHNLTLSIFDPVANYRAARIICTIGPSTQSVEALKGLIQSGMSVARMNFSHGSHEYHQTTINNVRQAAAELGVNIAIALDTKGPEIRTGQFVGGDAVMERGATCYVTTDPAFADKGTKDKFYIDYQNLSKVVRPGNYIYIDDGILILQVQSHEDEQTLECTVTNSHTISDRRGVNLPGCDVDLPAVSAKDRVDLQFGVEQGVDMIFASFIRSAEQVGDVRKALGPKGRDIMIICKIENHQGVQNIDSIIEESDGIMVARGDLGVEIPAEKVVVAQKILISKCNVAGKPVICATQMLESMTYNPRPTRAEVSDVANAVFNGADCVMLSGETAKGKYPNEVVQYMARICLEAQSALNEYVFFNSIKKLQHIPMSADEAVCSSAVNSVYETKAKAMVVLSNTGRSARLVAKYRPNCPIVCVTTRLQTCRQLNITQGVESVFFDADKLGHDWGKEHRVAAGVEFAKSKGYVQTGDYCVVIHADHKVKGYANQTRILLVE
Procedure, shortened: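 Substrate mix (0.5 mM PEP, 0.1 mM ADP, 7 mM MgCl2, 50 mM KCl, pH 7.2 imidazole) received compound by pin tool, then 0.2 nM LmPYK E451W. After 1 h at room temperature, PKLight was added and luminescence measured.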

[14] = biological target: Pyruvate kinase PKM (Homo sapiens) (UniProt P14618); test: qHTS Assay for Activators of Human Muscle Pyruvate Kinase (AID 954; active means well fitted curve in the direction sought with a large enough effect, not every such curve was filed as active); settings: purified human muscle pyruvate kinase, luciferase-coupled luminescence, 1 h; series mostly up to 57.5 µM
Sequence of Pyruvate kinase PKM (Homo sapiens) (P14618 whole entry, looked up): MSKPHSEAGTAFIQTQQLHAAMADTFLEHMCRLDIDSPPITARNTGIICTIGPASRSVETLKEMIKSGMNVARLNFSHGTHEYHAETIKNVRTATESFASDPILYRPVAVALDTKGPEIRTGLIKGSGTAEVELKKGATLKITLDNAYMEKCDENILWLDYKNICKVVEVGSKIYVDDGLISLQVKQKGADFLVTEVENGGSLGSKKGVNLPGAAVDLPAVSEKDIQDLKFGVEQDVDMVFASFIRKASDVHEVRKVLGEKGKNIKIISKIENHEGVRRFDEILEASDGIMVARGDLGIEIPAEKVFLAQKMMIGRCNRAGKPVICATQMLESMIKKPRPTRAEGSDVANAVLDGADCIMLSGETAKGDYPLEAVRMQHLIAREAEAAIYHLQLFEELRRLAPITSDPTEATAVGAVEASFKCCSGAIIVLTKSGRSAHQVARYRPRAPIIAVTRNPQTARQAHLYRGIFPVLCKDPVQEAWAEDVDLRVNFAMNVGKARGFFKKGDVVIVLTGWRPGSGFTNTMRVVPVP
Procedure, shortened: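 Screening used highly purified human pyruvate kinase M2 under submaximal activity, with PEP at its Km and ADP below Km. After an hour at room temperature, ATP was read by luciferase luminescence.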

[15] = biological target: Alpha-galactosidase A (Homo sapiens) (UniProt P06280); test: Counterscreen for Glucocerebrosidase Inhibitors: qHTS Assay for Human alpha-Galactosidase at pH 4.5 (AID 992; active means well fitted curve in the direction sought with a large enough effect; an effect the other way counts as inactive or inconclusive); settings: purified enzyme, fluorogenic substrate; series mostly up to 76.9 µM
Sequence of Alpha-galactosidase A (Homo sapiens) (P06280 whole entry, looked up): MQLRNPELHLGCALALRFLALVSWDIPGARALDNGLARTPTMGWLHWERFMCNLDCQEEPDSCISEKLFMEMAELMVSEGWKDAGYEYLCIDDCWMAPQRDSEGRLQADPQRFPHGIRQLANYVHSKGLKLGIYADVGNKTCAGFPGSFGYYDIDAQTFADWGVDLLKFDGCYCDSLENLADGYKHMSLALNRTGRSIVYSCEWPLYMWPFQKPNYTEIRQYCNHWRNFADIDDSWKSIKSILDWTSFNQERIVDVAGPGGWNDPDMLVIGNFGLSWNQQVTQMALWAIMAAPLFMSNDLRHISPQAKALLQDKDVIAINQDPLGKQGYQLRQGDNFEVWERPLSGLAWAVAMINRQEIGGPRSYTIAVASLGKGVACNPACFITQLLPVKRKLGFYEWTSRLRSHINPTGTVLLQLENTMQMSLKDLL
Procedure, shortened: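 Each compound is preincubated briefly with 2 nM enzyme before substrate addition (80 uM); plates then sit 20 min at ambient temperature, are quenched with 1M NaOH/1M glycine, and read fluorometrically.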

[16] = biological target: alpha-glucosidase (Oryza sativa, rice) (UniProt Q653V4); test: Counterscreen for Glucocerebrosidase Inhibitors: qHTS Assay for Rice alpha-Glucosidase at pH 5.0 (AID 997; active means well fitted curve in the direction sought with a large enough effect; an effect the other way counts as inactive or inconclusive); settings: rice alpha-glucosidase enzyme activity; series mostly up to 76.9 µM
Procedure, shortened: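 Endpoint fluorogenic assay at pH 5.0: compounds (0.7 nM to 77 uM) titrated against 4 nM rice enzyme and 400 uM 4-MU-alpha-glucoside for 20 min at room temperature; NaOH/glycine stop, read ex 365/em 440 nm, Hill-fitted AC50.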

[17] = biological target: Cytochrome P450 2D6 (Homo sapiens) (UniProt P10635); test: qHTS Assay for Inhibitors and Substrates of Cytochrome P450 2D6 (AID 891; active means well fitted curve in the direction sought with a large enough effect; an effect the other way counts as inactive or inconclusive;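 further: luciferin methyl ether substrate demethylated by CYP2D6 with NADPH regeneration; nearly all actives have a fitted effect of over 60% in size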); settings: recombinant CYP2D6, luciferin-ME EGE luminescence; series mostly up to 11.4 µM
Sequence of Cytochrome P450 2D6 (Homo sapiens) (P10635 whole entry, looked up): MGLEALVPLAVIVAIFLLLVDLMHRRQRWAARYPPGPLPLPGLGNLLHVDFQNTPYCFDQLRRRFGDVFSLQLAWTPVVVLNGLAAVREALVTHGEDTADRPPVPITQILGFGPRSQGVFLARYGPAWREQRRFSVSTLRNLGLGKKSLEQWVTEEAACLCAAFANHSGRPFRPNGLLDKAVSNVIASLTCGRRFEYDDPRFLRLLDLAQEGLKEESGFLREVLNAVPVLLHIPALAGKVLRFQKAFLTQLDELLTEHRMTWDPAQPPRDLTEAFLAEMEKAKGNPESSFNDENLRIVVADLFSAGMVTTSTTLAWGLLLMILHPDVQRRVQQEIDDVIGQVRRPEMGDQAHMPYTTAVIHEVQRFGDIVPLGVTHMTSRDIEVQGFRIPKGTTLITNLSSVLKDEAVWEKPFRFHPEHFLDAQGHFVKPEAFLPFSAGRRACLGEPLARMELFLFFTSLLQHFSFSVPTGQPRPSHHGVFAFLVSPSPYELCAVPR
Procedure, shortened: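 Luminescent read-out of luciferin formed by 5 nM human CYP2D6 demethylating 30 uM Luciferin-ME EGE (Km level) over 60 min at room temperature after NADPH regeneration addition. Data normalized to full inhibition by 1.43 uM quinidine.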

[18] = biological target: Cytochrome P450 2C19 (Homo sapiens) (UniProt P33261); test: qHTS Assay for Inhibitors and Substrates of Cytochrome P450 2C19 (AID 899; active means well fitted curve in the direction sought with a large enough effect; an effect the other way counts as inactive or inconclusive; further: nearly all actives have a fitted effect of over 60% in size); settings: recombinant CYP2C19, luciferin-H EGE luminescence; series mostly up to 11.4 µM
Sequence of Cytochrome P450 2C19 (Homo sapiens) (P33261 whole entry, looked up): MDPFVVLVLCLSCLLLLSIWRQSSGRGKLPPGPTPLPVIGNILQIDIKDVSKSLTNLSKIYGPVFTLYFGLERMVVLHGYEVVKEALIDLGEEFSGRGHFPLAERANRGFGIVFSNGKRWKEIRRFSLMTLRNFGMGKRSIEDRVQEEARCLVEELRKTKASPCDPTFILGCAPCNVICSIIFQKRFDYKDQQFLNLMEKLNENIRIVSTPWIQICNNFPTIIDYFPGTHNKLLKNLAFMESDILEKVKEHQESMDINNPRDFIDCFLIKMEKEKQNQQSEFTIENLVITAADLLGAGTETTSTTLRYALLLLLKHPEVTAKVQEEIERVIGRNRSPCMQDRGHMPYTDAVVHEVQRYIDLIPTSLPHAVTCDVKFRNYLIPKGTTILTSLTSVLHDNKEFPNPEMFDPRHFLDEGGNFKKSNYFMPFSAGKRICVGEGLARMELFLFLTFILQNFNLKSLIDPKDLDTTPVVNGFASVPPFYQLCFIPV
Procedure, shortened: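 Signal comes from luciferase acting on luciferin released by CYP2C19-mediated hydroxylation of Luciferin-H EGE, 10uM (KM). Assay mix: 5nM enzyme, 50mM KPO4; 60 min at 37C with NADPH regeneration. Data normalized against 57uM ketoconazole.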

[19] = biological target: Mitogen-activated protein kinase 10 (Mus musculus) (UniProt Q61831); test: JNK3 AlphaScreen Assay (AID 530); settings: JNK3 lysate, c-Jun phosphorylation; series mostly up to 11.4 µM;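 further: kinase came from lysate of stimulated human HepG2 cells; signal reports phosphorylation of biotinylated GST-cJun 1-79 at Ser73 with 10 µM ATP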
Procedure, shortened: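 Activity was read by AlphaScreen after JNK3-containing HepG2 lysate (cytokine pre-activated) phosphorylated biotinylated GST-cJun with 10 uM ATP at room temperature. Phospho-Ser73 cJun antibody with Protein-A acceptor beads provided detection.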

SMILES | activity change, negative = inhibition [1] | Potency [2] | activity change, negative = inhibition [3] | activity, negative = inhibition [4] | Potency [5] [µM] | Potency [6] [µM] | Potency [7] | outcome [8] | Potency [9] | outcome [10] | Potency [11] | Potency [12] | outcome [13] | outcome [14] | outcome [15] | Potency [16] | Potency [17] | Potency [18] | Potency [19]
O=c1ccn([C@@H]2O[C@@H](COP(=O)(O)OP(=O)(O)O)[C@H](O)[C@@H]2O)c(=O)[nH]1 | 4.38% [at 38 µM] | inactive | -1.51% [at 38 µM] | 11.6% [at 38 µM] | > 46 | > 46 | inactive | inactive | inactive | inactive | inactive | inactive | inactive | inactive | inactive | inactive |  |  | 
N[C@H](CS(=O)O)C(=O)O | 9.5% [at 38 µM] | inactive | 10.5% [at 38 µM] | 17.2% [at 38 µM] | > 46 | > 46 | inactive |  |  |  |  |  |  |  |  |  | inactive | inactive | 
N[C@@H](C(=O)O)[C@H](O)C(=O)O | -4.8% [at 38 µM] | inactive | -3.19% [at 38 µM] | 8.48% [at 38 µM] | > 46 | > 46 | inactive |  |  |  |  |  |  |  |  |  | inactive | inactive | 
O=C(Nc1ccccc1)N1CCC2(CC1)CCN(C(=O)c1ccco1)CC2 | -11.7% | 10 µM (active) | -5.38% | 15.9% |  | > 46 | inactive |  |  |  |  |  |  |  |  |  |  |  | inactive
C[C@H]1C[C@@H]2[C@H]3CCC4=CC(=O)C=C[C@@]4(C)[C@@]3(Cl)[C@@H](O)C[C@]2(C)[C@]1(OC(=O)c1ccco1)C(=O)CCl | -22% [at 17.2 µM] | 5.01 µM (active) | -27.1% [at 17.2 µM] | -1.49% [at 17.2 µM] |  |  | inactive |  |  |  |  |  |  |  |  |  |  |  | inactive
O=C(O)[C@H]1C[C@H](C(=O)O)N1 | -0.354% [at 38 µM] and 2.92% [at 38 µM] | inactive | 3.19% [at 38 µM] and 0.467% [at 38 µM] | -10.2% [at 38 µM] | > 46 | > 46 | inactive | inactive |  | inactive | inactive | inactive | inactive | inactive | inactive | inactive | inactive | inactive | 
